Data reported in PubChem BioAssay (NCATS).
Results filed as inconclusive are left out. Activity calls are given as the source filed them. Calls come from the whole dose curve; as a rule, active = well fitted curve in the direction sought with a large enough effect; inconclusive = small, poorly fitted or top-dose-only effect, or another doubt; inactive = no such curve, though single readings can be large; an effect the other way counts as inactive or inconclusive.

Tests used:
[1] = Quantitative High-Throughput drug screen in 47 multiple myeloma cell lines against the NCATS MIPE library collection: MMM1_PLB cell viability assay (AID 1918976); note: potency is the fitted concentration of half-maximal effect; nearly all actives have a fitted effect of over 35% in size
Method in brief: (§1)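 ATP-based luminescence (CellTiter-Glo, 5 min RT incubation) quantified surviving cells following two days' treatment with MIPE 4.0 agents at 37 °C, 5% CO2.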

[2] = Quantitative High-Throughput drug screen in 47 multiple myeloma cell lines against the NCATS MIPE library collection: MOLP8_DSMZ cell viability assay (AID 1918977); note: nearly all actives have a fitted effect of over 45% in size; note: potency is the fitted concentration of half-maximal effect
Method in brief: as §1

[3] = Quantitative High-Throughput drug screen in 47 multiple myeloma cell lines against the NCATS MIPE library collection: NCIH929_DSMZ cell viability assay (AID 1918978); note: nearly all actives have a fitted effect of over 35% in size; note: potency is the fitted concentration of half-maximal effect
Method in brief: as §1

[4] = Quantitative High-Throughput drug screen in 47 multiple myeloma cell lines against the NCATS MIPE library collection: OCIMY1_PLB cell viability assay (AID 1918979); note: nearly all actives have a fitted effect of over 35% in size; note: potency is the fitted concentration of half-maximal effect;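 for viability: series mostly up to about 46 µM; 100% = DMSO-only wells and 0% = cell-free media-only wells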
Method in brief: as §1

[5] = Quantitative High-Throughput drug screen in 47 multiple myeloma cell lines against the NCATS MIPE library collection: MM1S_ATCC cell viability assay (AID 1918980); note: potency is the fitted concentration of half-maximal effect; nearly all actives have a fitted effect of over 45% in size
Method in brief: as §1

[6] = Quantitative High-Throughput drug screen in 47 multiple myeloma cell lines against the NCATS MIPE library collection: KMS28PE_JCRB cell viability assay (AID 1918983); note: nearly all actives have a fitted effect of over 35% in size; note: potency is the fitted concentration of half-maximal effect
Method in brief: as §1

[7] = Quantitative High-Throughput drug screen in 47 multiple myeloma cell lines against the NCATS MIPE library collection: L363_DSMZ cell viability assay (AID 1918984); note: nearly all actives have a fitted effect of over 40% in size
Method in brief: as §1

[8] = Quantitative High-Throughput drug screen in 47 multiple myeloma cell lines against the NCATS MIPE library collection: KMS34_JCRB cell viability assay (AID 1918985); note: nearly all actives have a fitted effect of over 40% in size; note: potency is the fitted concentration of half-maximal effect
Method in brief: as §1

[9] = Quantitative High-Throughput drug screen in 47 multiple myeloma cell lines against the NCATS MIPE library collection: OPM1_PLB cell viability assay (AID 1918989); note: nearly all actives have a fitted effect of over 40% in size; note: potency is the fitted concentration of half-maximal effect
Method in brief: as §1

[10] = Quantitative High-Throughput drug screen in 47 multiple myeloma cell lines against the NCATS MIPE library collection: XG6_PLB cell viability assay (AID 1919865); note: nearly all actives have a fitted effect of over 40% in size; note: potency is the fitted concentration of half-maximal effect
Method in brief: as §1

[11] = Quantitative High-Throughput drug screen in 47 multiple myeloma cell lines against the NCATS MIPE library collection: XG1_PLB cell viability assay (AID 1919866); note: nearly all actives have a fitted effect of over 35% in size; note: potency is the fitted concentration of half-maximal effect
Method in brief: as §1

[12] = Quantitative High-Throughput drug screen in 47 multiple myeloma cell lines against the NCATS MIPE library collection: LP1_DSMZ cell viability assay (AID 1918982); note: nearly all actives have a fitted effect of over 35% in size; note: potency is the fitted concentration of half-maximal effect
Method in brief: as §1

[13] = Quantitative High-Throughput drug screen in 47 multiple myeloma cell lines against the NCATS MIPE library collection: SKMM1_PLB cell viability assay (AID 1919863); conditions: SKMM1 myeloma viability, CellTiter-Glo ATP, 48 h; viability: stronger effect = lower value; note: nearly all actives have a fitted effect of over 35% in size; note: potency is the fitted concentration of half-maximal effect; for viability: series mostly up to about 46 µM
Method in brief: as §1

[14] = Quantitative High-Throughput drug screen in 47 multiple myeloma cell lines against the NCATS MIPE library collection: KMS26_JCRB cell viability assay (AID 1918975); note: nearly all actives have a fitted effect of over 45% in size; note: potency is the fitted concentration of half-maximal effect
Method in brief: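 Viability readout: CellTiter-Glo luminescence following 5 min room-temperature incubation with reagent. Prior exposure: 48 h, 37C, humidified 5% CO2, 500 cells per well.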

[15] = Quantitative High-Throughput drug screen in 47 multiple myeloma cell lines against the NCATS MIPE library collection: MM1R_ATCC cell viability assay (AID 1918981); note: nearly all actives have a fitted effect of over 35% in size; note: potency is the fitted concentration of half-maximal effect
Method in brief: as §1

[16] = Quantitative High-Throughput drug screen in 47 multiple myeloma cell lines against the NCATS MIPE library collection: U266_ATCC cell viability assay (AID 1919864); note: nearly all actives have a fitted effect of over 35% in size; note: potency is the fitted concentration of half-maximal effect
Method in brief: as §1

[17] = Quantitative High-Throughput drug screen in 47 multiple myeloma cell lines against the NCATS MIPE library collection: VP6_DJ cell viability assay (AID 1919867); note: nearly all actives have a fitted effect of over 40% in size; note: potency is the fitted concentration of half-maximal effect
Method in brief: as §1

[18] = Quantitative High-Throughput drug screen in 47 multiple myeloma cell lines against the NCATS MIPE library collection: OCIMY7_PLB cell viability assay (AID 1918987); note: nearly all actives have a fitted effect of over 65% in size; note: potency is the fitted concentration of half-maximal effect
Method in brief: as §1

[19] = Quantitative High-Throughput drug screen in 47 multiple myeloma cell lines against the NCATS MIPE library collection: OCIMY5_PLB cell viability assay (AID 1918988); note: potency is the fitted concentration of half-maximal effect; nearly all actives have a fitted effect of over 65% in size
Method in brief: as §1

[20] = Quantitative High-Throughput drug screen in 47 multiple myeloma cell lines against the NCATS MIPE library collection: UTMC2_PLB cell viability assay (AID 1919868); note: nearly all actives have a fitted effect of over 55% in size; note: potency is the fitted concentration of half-maximal effect
Method in brief: as §1

Clc1ccc2c(c1)C(N1CCNCC1)=Nc1ccccc1O2
active: Potency [1] 16.6 µM | Potency [3] 20.9 µM | Potency [5] 7.43 µM | Potency [6] 18.7 µM | Potency [8] 18.7 µM | Potency [9] 20.9 µM
inactive: Potency [2] | Potency [4] | Potency [7] | Potency [10] | Potency [11]

NS(=O)(=O)c1cc2c(cc1Cl)NCNS2(=O)=O
inactive: Potency [2] | Potency [3] | Potency [4] | Potency [12] | Potency [6] | Potency [8] | viability [13] 114%
active: Potency [1] 16.6 µM | Potency [11] 7.43 µM

CC(C)(C)C(=O)Oc1ccc(S(=O)(=O)Nc2ccccc2C(=O)NCC(=O)O)cc1
inactive: Potency [14] | Potency [4] | Potency [15] | Potency [12] | Potency [6] | Potency [8] | Potency [9] | viability [13] 142%

CN1C(C(=O)Nc2ccccn2)=C(O)c2ccccc2S1(=O)=O
inactive: Potency [14] | Potency [2] | Potency [3] | Potency [4] | Potency [12] | Potency [6] | Potency [8] | viability [13] 103% | Potency [16] | Potency [10] | Potency [11] | Potency [17]

C[C@@H]1CC(=O)NN=C1c1ccc(NN=C(C#N)C#N)cc1
active: Potency [1] 18.7 µM | Potency [2] 26.4 µM | Potency [3] 20.9 µM | Potency [4] 23.5 µM | Potency [15] 20.9 µM | Potency [12] 20.9 µM | Potency [6] 23.5 µM | Potency [8] 20.9 µM | Potency [9] 18.7 µM | Potency [10] 23.5 µM | Potency [11] 18.7 µM | Potency [17] 18.7 µM

C[C@H]1c2cccc(O)c2C(O)=C2C(=O)[C@]3(O)C(O)=C(C(N)=O)C(=O)[C@@H](N(C)C)[C@@H]3[C@@H](O)[C@@H]21
active: Potency [14] 23.5 µM | Potency [3] 18.7 µM | Potency [18] 11.8 µM | Potency [19] 23.5 µM | Potency [10] 18.7 µM | Potency [11] 18.7 µM
inactive: Potency [12]

CCC1(c2ccccc2)C(=O)NCNC1=O
inactive: Potency [14] | Potency [2] | Potency [4] | Potency [15] | Potency [12] | Potency [8]
active: Potency [3] 1.32 µM | Potency [18] 3.32 µM | Potency [9] 8.33 µM | Potency [10] 2.09 µM | Potency [11] 2.96 µM | Potency [17] 4.69 µM

CN(C)c1nc(N(C)C)nc(N(C)C)n1
inactive: Potency [14] | Potency [3] | Potency [4] | Potency [15] | Potency [12] | Potency [8] | Potency [9] | Potency [11] | Potency [20]
active: Potency [6] 23.5 µM

CN(C)CCOC(c1ccccc1)c1ccccc1
active: Potency [18] 18.7 µM | Potency [11] 7.43 µM | Potency [17] 6.62 µM | Potency [20] 10.5 µM
inactive: Potency [14] | Potency [15] | Potency [12] | Potency [6] | Potency [8] | viability [13] 119%

COc1ccccc1OCC(O)CN1CCN(CC(=O)Nc2c(C)cccc2C)CC1 (stereo not drawn)
inactive: Potency [14] | Potency [15] | Potency [12] | Potency [7] | Potency [9] | viability [13] 110% | Potency [16] | Potency [10] | Potency [11] | Potency [17]

COc1ccccc1OCCNCC(O)COc1cccc2[nH]c3ccccc3c12 (stereo not drawn)
active: Potency [14] 23.5 µM | Potency [15] 26.4 µM | Potency [19] 18.7 µM | Potency [11] 18.7 µM
inactive: Potency [4]

Cc1cn([C@H]2C=C[C@@H](CO)O2)c(=O)[nH]c1=O
active: Potency [10] 3.82 µM
inactive: Potency [14] | Potency [2] | Potency [3] | Potency [4] | Potency [12] | Potency [6] | Potency [8] | Potency [9] | viability [13] 87.6% | Potency [16] | Potency [11] | Potency [17]

O=C(c1ccc(F)cc1)C1CCN(CCn2c(=O)[nH]c3ccccc3c2=O)CC1
active: Potency [19] 26.4 µM | Potency [16] 4.69 µM
inactive: Potency [14] | Potency [3] | Potency [4] | Potency [15] | Potency [12] | Potency [6] | Potency [7] | Potency [8] | Potency [18] | Potency [9] | Potency [10] | Potency [20]

COC(=O)Nc1nc2ccc(C(=O)c3cccs3)cc2[nH]1
active: Potency [14] 0.296 µM | Potency [3] 0.296 µM | Potency [15] 0.0418 µM | Potency [12] 0.0105 µM | Potency [6] 0.0059 µM | Potency [8] 0.0026 µM | Potency [9] 0.0132 µM | Potency [13] 0.0017 µM | Potency [20] 0.0209 µM

Nc1nnc(-c2cccc(Cl)c2Cl)c(N)n1
inactive: Potency [14] | Potency [4] | Potency [12] | Potency [20]
active: Potency [3] 23.5 µM | Potency [18] 33.2 µM | Potency [9] 23.5 µM | Potency [10] 9.35 µM | Potency [11] 16.6 µM

CN1CCN(C2=Nc3cc(Cl)ccc3Nc3ccccc32)CC1
active: Potency [5] 14.8 µM | Potency [9] 23.5 µM
inactive: Potency [14] | Potency [2] | Potency [4] | Potency [15] | Potency [12] | Potency [6] | Potency [18] | viability [13] 114% | Potency [16]

O=C1N(c2ccccc2)c2ccccc2C1(Cc1ccncc1)Cc1ccncc1
inactive: Potency [3] | Potency [4] | Potency [12] | Potency [6] | Potency [8] | Potency [9] | viability [13] 122%
active: Potency [14] 37.2 µM | Potency [15] 26.4 µM | Potency [11] 18.7 µM | Potency [17] 20.9 µM
